Rows were chosen to be rich in hits. Some 2.1% of all compounds tested hit in one or more screens of this group.
BaF3 tox: parental Ba/F3 viability inhibition as JAK2V617F counter-screen; CellTiter-Glo ATP luminescence; inhibition, % at 5.6 µM; 220,000 tested, 1.1% active; AID 1486;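 active = inhibition above a per-campaign cutoff, the mean inhibition of all tested compounds plus 3 SD, cut at about 27% in these data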;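 also: 0% = DMSO wells and 100% = JAK Inhibitor I control wells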
aSyn UTR inh: MLPCN primary screen, SNCA 5' untranslated region | alpha-synuclein 5'UTR reporter, inhibitor activity | 300,000 tested, 0.82% active | inhibition, % (tested at 7.5 µM); in the data active = inhibition above about 60%;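 also: H4 neuroglioblastoma cells stably carrying SNCA 5'UTR luciferase fusion; 0% = DMSO wells and 100% = positive control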
Ba/F3 V617F tox: lowers viability of Ba/F3 cells expressing EpoR and JAK2V617F | ATP luminescence | inhibition, % at 5.6 µM | 220,000 tested, 1.1% active | AID 1446;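 active = inhibition above the campaign mean plus 3 SD over all tested compounds, cut at about 24% in these data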;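 also: cytokine-independent growth of Ba/F3 cells driven by EpoR plus mutant JAK2; 0% = DMSO-treated cells and 100% = JAK inhibitor I control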
IEC-6 tox: counter-screen for KLF5 inhibitors: cytotoxicity in IEC-6 cells | IEC-6 cytotoxicity, luminescence viability | inhibition, % at 5 µM | 290,000 tested, 0.78% active; in the data active = inhibition above about 22%;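 also: 0% = plate median of test compound wells and 100% = cytotoxic reference compound wells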
KLF5 inhibitor: inhibitors of KLF5 expression; DLD-1 KLF5 promoter-luciferase reporter, luminescence; inhibition, % at 5 µM; 290,000 tested, 0.23% active;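 active = inhibition above a per-plate limit of that plate's mean compound inhibition plus 3 SD, cut at about 60% in these data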;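 also: 0% = DMSO wells and 100% = LY294002 at 200 µM; higher means less KLF5 promoter-driven luciferase light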
APP transl inh: APP translation inhibition | SH-SY5Y APP 5'UTR-luciferase reporter, luminescence | inhibition, % at 2 µM | 190,000 tested, 0.82% active | AID 1285;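 active = inhibition above a set limit, derived from the sample mean plus 3 SD, cut at about 45% in these data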
The depositor's hits bear a star; ? = inconclusive; · = not tested or not shown.

SMILES | BaF3 tox | aSyn UTR inh | Ba/F3 V617F tox | IEC-6 tox | KLF5 inhibitor | APP transl inh
Oc1ccc(COCc2ccccc2)c2cccnc12 | 1 | ? | 9 | 3 | -4 | 19
CC(=O)N(C)c1cccc([N+](=O)[O-])c1 | 0 | 21 | -5 | -6 | -12 | 87*
Cc1cc(NC(=O)c2cccs2)n(-c2nc3ccccc3[nH]2)n1 | 7 | -3 | -1 | -9 | -10 | 10
O=C(Cc1ccccc1)NN1C(=O)c2ccccc2C1=O | 6 | 17 | 1 | 0 | 2 | -12
C=C[C@@]1(C)CC(=O)[C@]2(O)[C@@]3(C)[C@@H](O)CCC(C)(C)[C@@H]3[C@H](OC(C)=O)[C@H](O)[C@@]2(C)O1 | · | 66* | · | · | · | ·
O=[N+]([O-])c1ccc(NCc2ccccc2)nc1 | 75* | -67 | 32* | 6 | -35 | -14
COc1ccc2oc(=O)c(/C(C)=N/Nc3nc(-c4cc(C)ccc4C)cs3)cc2c1 | -1 | 26 | -3 | -2 | -18 | 7
Cc1ccc(/C=N/NC(=O)c2ccncc2)s1 | -1 | -8 | -1 | 0 | -16 | ·
Clc1ccc(Cn2ncc3c(NCc4ccco4)ncnc32)c(Cl)c1 | 15 | 29 | 6 | 28* | 12 | 9
CCCCCc1ccc(OCCCC[n+]2ccccc2)c(CCCCC)c1 | 81* | 8 | 100* | 8 | 9 | -6
COC(=O)CNC(=O)C(Cc1ccccc1)NS(=O)(=O)c1ccc2c(c1)c(=O)n(C)c(=O)n2C (stereo unspecified) | 6 | 22 | 0 | 2 | 19 | -1
COCc1cc(CN2CCCC2)c(O)c2ncccc12 | 59* | ? | 72* | -2 | 2 | 20
O=C1CC(c2cccc(Br)c2)c2cc3c(cc2N1)CCC3 (stereo unspecified) | 62* | 34 | 46* | 14 | 25 | 54*
CCSc1nccc(-c2nn(-c3ccc(C)cc3)ccc2=O)n1 | 38* | 21 | 31* | 17 | 7 | ·
CC(C)c1nnc(NC(=O)c2nc(S(=O)(=O)Cc3ccc(F)cc3)ncc2Cl)s1 | · | -43 | · | 19 | 2 | ·
CCOc1ccc(S(=O)(=O)N2c3ccccc3CC2C)cc1 (stereo unspecified) | 76* | 93* | 77* | 67* | 54 | 94*
COc1ccc(OC)c(N(CC(=O)Nc2cccc(C(F)(F)F)c2)S(C)(=O)=O)c1 | 5 | 21 | 2 | 8 | -2 | -8
Cc1ccc(-n2c(-c3ccccc3)c[n+]3c2CCC3)cc1 | 68* | -32 | 77* | 4 | -2 | -1
CCOc1cc(/C=C2/NC(=S)NC2=O)ccc1OCc1ccc([N+](=O)[O-])cc1 | 0 | 62* | 3 | 5 | -5 | -8
COC(=O)c1[nH]c2c(c1C)C(=O)CC(c1ccc(C)cc1)C2 (stereo unspecified) | 4 | -4 | 1 | 5 | -17 | 14
COc1ccc(-n2nc(C(=O)NCC(=O)NCCc3ccc(OC)c(OC)c3)c3ccccc3c2=O)cc1Cl | · | 12 | · | -3 | -1 | ·
CCOC(=O)c1[nH]c2ccc(Cl)cc2c1NC(=O)c1nonc1C | 0 | -11 | -2 | -4 | -16 | 2
CC[C@H](C)C(=O)O[C@H]1C[C@@H](C)C=C2C=C[C@H](C)[C@H](CC[C@@H]3C[C@@H](O)CC(=O)O3)[C@H]21 | 8 | 5 | 3 | -3 | -23 | 8
Cc1ccc(C(C)C)cc1OCCn1cncn1 | · | 6 | · | 0 | -11 | ·
O=C(NCC1CCCO1)C(c1ccncc1)N(Cc1cccs1)C(=O)Cn1nnc(-c2ccc(F)cc2)n1 (stereo unspecified) | -1 | 19 | -4 | -3 | -10 | 48*
SMILES | BaF3 tox | aSyn UTR inh | Ba/F3 V617F tox | IEC-6 tox | KLF5 inhibitor | APP transl inh
CC(C)(C)NC(=O)C(OC(=O)Cn1nnc(-c2ccc(F)cc2)n1)c1ccncc1 (stereo unspecified) | 93* | 15 | 1 | -2 | -37 | -22
CC(=O)Nc1cccc(NC(=O)c2ccco2)c1 | 6 | -16 | -1 | -2 | 11 | -8
Cc1ccc2nc3c(cc2c1)CN(Cc1ccco1)C(=NCC1CCCO1)S3 (stereo unspecified) | 6 | 3 | 1 | 2 | -32 | 18
O=C1/C(=C/c2ccncc2)Cc2ccccc21 | · | 11 | · | · | · | ·
CCOC(=O)C1=C(C)N=c2s/c(=C\c3cccn3C)c(=O)n2C1c1cccc(OC)c1OC (stereo unspecified) | 96* | 29 | -5 | -2 | -25 | -9
O=C(Nc1ccc(NC(=O)c2ccccc2)nc1)c1ccncc1 | 3 | -81 | -4 | -9 | -40 | 8
CCOC(=O)CCC(=O)Nc1ccc([N+](=O)[O-])cc1C | 1 | 8 | -10 | -4 | 2 | 8
